Experimental data: PubChem BioAssay (NCATS)
Where “and” joins values, the source holds several entries; their conditions need not be identical. Identical values can stand only once. Results filed as inconclusive are left out. Calls of active or inactive are those of the source. Unless noted, calls come from the whole dose curve; as a rule, active = well fitted inhibition curve with a large enough effect; inconclusive = small, poorly fitted or top-dose-only effect; inactive = flat fitted curve, though single readings scatter.

What was measured:
[1] = Drug repurposing screens with cells derived from glioblastoma tumor samples (AID 1345199); details: GBM patient neurospheres viability, ATP luminescence, 48 h; note: nearly all actives have a fitted effect of over 40% in size; note: potency is the fitted concentration of half-maximal effect; for activity, negative = cell killing: % is set by controls: 0 for no effect and ±100 for the full control effect
Procedure, shortened: (§1)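 Four patient lines of CD133+ GBM neurospheres were screened at several concentrations; hits were retested in those lines plus three slower-growing GBM lines, using 48-hour treatment and ATP-based viability.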

astro = control astrocytes; assay: as above; details: viability, ATP luminescence, 48 h; series mostly up to 45.9 µM
Procedure, shortened: as §1

[2] = target: Nuclear receptor subfamily 1 group I member 2 (Rattus norvegicus) (UniProt Q9R1A7); assay: qHTS assay for small molecule activators of the rat pregnane X receptor (rPXR) signaling pathway (AID 651751; call rule not given here; note: 0% is about no effect); details: rPXR reporter cells, luciferase (One-Glo), 24 h
[3] = qHTS assay for small molecule activators of the human pregnane X receptor (PXR) signaling pathway (AID 720659; call rule not given here; note: 0% is about no effect); details: DPX-2 HepG2 CYP3A4-luciferase, 24 h; series mostly up to 92.3 µM
[4] = at 45.9 µM (top of the series), tumour line B
[5] = at 45.9 µM (top of the series), tumour line D
[6] = at 46 µM (top of the series), tumour line A
[7] = at 46.1 µM (top of the series), tumour line C
[8] = at 20 µM (top of the series), tumour line C
[9] = at 21.2 µM (top of the series), tumour line B

Chain of Nuclear receptor subfamily 1 group I member 2 (Rattus norvegicus) (Q9R1A7 whole entry, looked up): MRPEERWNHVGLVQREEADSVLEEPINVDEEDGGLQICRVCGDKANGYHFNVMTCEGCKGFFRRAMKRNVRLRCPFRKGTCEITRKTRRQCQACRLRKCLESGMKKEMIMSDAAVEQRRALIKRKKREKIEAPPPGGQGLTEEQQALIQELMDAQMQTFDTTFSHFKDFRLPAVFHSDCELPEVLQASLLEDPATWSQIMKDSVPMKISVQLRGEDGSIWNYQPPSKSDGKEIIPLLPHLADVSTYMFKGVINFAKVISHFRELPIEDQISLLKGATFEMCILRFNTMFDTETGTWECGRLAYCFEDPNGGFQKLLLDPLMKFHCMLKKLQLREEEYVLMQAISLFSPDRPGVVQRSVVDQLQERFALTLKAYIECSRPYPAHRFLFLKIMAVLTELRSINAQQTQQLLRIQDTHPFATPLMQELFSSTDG

CCCCCl
inactive: activity, negative = cell killing [1, 4] -5.4% | activity, negative = cell killing [1, 5] -17.7% | activity, negative = cell killing [1, 6] -20.4% | activity, negative = cell killing [1, 7] 7.44% | Potency (astro) | max response [2] -2.58% | outcome [3]

CCC1(c2ccccc2)C(=O)NC(=O)N(C)C1=O (stereo not drawn)
inactive: activity, negative = cell killing [1, 4] -7.4% | activity, negative = cell killing [1, 5] -10.2% | activity, negative = cell killing [1, 6] -23% | activity, negative = cell killing [1, 7] 7.87% | Potency (astro)

Oc1cc(Cl)c(Cl)cc1Cl
inactive: activity, negative = cell killing [1, 4] -12.6% | activity, negative = cell killing [1, 5] -21.4% | activity, negative = cell killing [1, 6] -39.7% | activity, negative = cell killing [1, 7] -1.02% | Potency (astro) | max response [2] 6.93% and 2.63% | outcome [3]

COc1ccc2c3c1O[C@H]1C(=O)CC[C@H]4[C@@H](C2)N(C)CC[C@]314
inactive: activity, negative = cell killing [1, 4] -6.83% | activity, negative = cell killing [1, 5] -23.5% | activity, negative = cell killing [1, 6] -21.5% | activity, negative = cell killing [1, 7] -7.26% | Potency (astro)

O=CC=O
inactive: activity, negative = cell killing [1, 4] 0.224% | activity, negative = cell killing [1, 5] -5.05% | activity, negative = cell killing [1, 6] -22.3% | activity, negative = cell killing [1, 7] 29.7% | Potency (astro) | max response [2] -6.34% | outcome [3]

CCON=O
active: Potency ([1]; tumour line A) 224 nM
inactive: activity, negative = cell killing [1, 4] -13.3% | activity, negative = cell killing [1, 5] 8.29% | activity, negative = cell killing [1, 7] -23.8% | Potency (astro)

Oc1cccc[c]1[Hg][Cl]
inactive: activity, negative = cell killing [1, 7] -98.2%
active: Potency ([1]; tumour line A) 398 nM | Potency ([1]; tumour line B) 562 nM | Potency ([1]; tumour line D) 1000 nM | Potency (astro) 2820 nM

FC(F)OC(F)(F)C(F)Cl (stereo not drawn)
inactive: activity, negative = cell killing [1, 4] -9.16% | activity, negative = cell killing [1, 5] 6% | activity, negative = cell killing [1, 6] -21% | activity, negative = cell killing [1, 7] -2.93% | Potency (astro)

CCOC(=O)/C=C(C)/C=C/C[C@@H](C)CCCC(C)C
inactive: activity, negative = cell killing [1, 4] -7.77% | activity, negative = cell killing [1, 5] 3.89% | activity, negative = cell killing [1, 6] -29.3% | activity, negative = cell killing [1, 7] -6.42% | Potency (astro)

CCN1C[C@]2(COC)[C@H](O)C[C@H](OC)[C@@]34[C@@H]5C[C@@]6(O)[C@H](OC(=O)c7ccccc7)[C@@H]5[C@@](OC(C)=O)([C@@H]([C@H](OC)[C@H]23)[C@@H]14)[C@@H](O)[C@@H]6OC
inactive: activity, negative = cell killing [1, 4] -6.48% | activity, negative = cell killing [1, 5] -4.25% | activity, negative = cell killing [1, 7] 8.16% | Potency (astro)

Cc1cccc(C(C)c2cnc[nH]2)c1C (stereo not drawn)
inactive: activity, negative = cell killing [1, 4] -17.4% | activity, negative = cell killing [1, 5] 6.82% | activity, negative = cell killing [1, 7] -27% | Potency (astro)

COC(=O)[C@@H]1[C@H]2CC[C@@H](C[C@H]1OC(=O)c1ccccc1)N2C
inactive: activity, negative = cell killing [1, 4] -0.119% | activity, negative = cell killing [1, 5] 4.05% | activity, negative = cell killing [1, 7] -3.81% | Potency (astro)

CN(C)CCCCCCN(C)C (tested in a mixture with another compound)
inactive: activity, negative = cell killing [1, 4] -12.5% | activity, negative = cell killing [1, 5] -12.1% | activity, negative = cell killing [1, 7] -16.2% | Potency (astro)

C[N+]1(C)CCCCC1COC(=O)C(O)(c1ccccc1)c1ccccc1 (stereo not drawn)
inactive: activity, negative = cell killing [1, 4] -0.912% | activity, negative = cell killing [1, 5] -3.36% | activity, negative = cell killing [1, 7] -16.5% | Potency (astro)

Clc1ccc(C(Cn2ccnc2)OCc2csc3c(Cl)cccc23)c(Cl)c1 (stereo not drawn)
inactive: activity, negative = cell killing [1, 8] 2.67% | activity, negative = cell killing [1, 9] -18.1% | Potency (astro)
active: Potency ([1]; tumour line A) 12600 nM

c1ccc2sc(SNC3CCCCC3)nc2c1
inactive: activity, negative = cell killing [1, 4] -13.7% | activity, negative = cell killing [1, 5] -11.7% | activity, negative = cell killing [1, 7] -8.99% | Potency (astro)

CN[C@H]1C[C@@H](N)[C@H](O)[C@@H](O[C@@H]2O[C@H](CO)[C@H](O)[C@@H]3OC4(O[C@H]23)O[C@H](C(N)CO)[C@H](O)[C@H](O)[C@H]4O)[C@@H]1O (stereo partly drawn)
inactive: activity, negative = cell killing [1, 5] -24.2% | activity, negative = cell killing [1, 6] -23.6% | activity, negative = cell killing [1, 7] 9% and -3.99% | Potency (astro)

C[C@@H](Cc1ccccc1)N(C)C
inactive: activity, negative = cell killing [1, 4] -4.88% | activity, negative = cell killing [1, 5] -10.7% | activity, negative = cell killing [1, 7] -6.52% | Potency (astro)

OC[C@@H](O)[C@H]1O[C@@H]2O[C@H](C(Cl)(Cl)Cl)O[C@@H]2[C@H]1O
inactive: activity, negative = cell killing [1, 4] -1.98% | activity, negative = cell killing [1, 5] -2.86% | activity, negative = cell killing [1, 7] -11.5% | Potency (astro)

O=C(CCl)c1ccc(Oc2ccc(C(=O)CCl)cc2)cc1
inactive: activity, negative = cell killing [1, 4] -24.4% | activity, negative = cell killing [1, 5] -6.59% | activity, negative = cell killing [1, 7] -8.36% | Potency (astro)

COc1ccc(OC)c([C@@H](O)[C@H](C)N)c1
inactive: activity, negative = cell killing [1, 4] -15.8% | activity, negative = cell killing [1, 5] -1.31% | activity, negative = cell killing [1, 7] -18.1% | Potency (astro)

CC[C@H]1[C@@H]2C[C@H]3[C@@H]4N(C)c5ccccc5[C@]45C[C@@H](C2[C@H]5O)N3[C@@H]1O (stereo partly drawn)
inactive: activity, negative = cell killing [1, 8] 5.4% | activity, negative = cell killing [1, 9] 2.75% | activity, negative = cell killing ([1]; at 21.2 µM (top of the series), tumour line D) 6.31% | Potency (astro)
